Assay results: PubChem BioAssay (NCI)
About 83,000 compounds went through this panel and 20% of them were active in at least one assay; those are over-represented in the sample as a whole.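 In brief: 96-well plates, 48 h treatment, single concentration, percent growth endpoint.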 Calls of active or inactive are those of the source. The calls were made as follows: active = growth percent below 10; inactive = the rest.

Key:
Experiment in all cases: NCI-60 one-dose screen, 48 h (100 = growth as untreated, 0 = no growth, -100 = all killed)
SR leukemia = settings: 10 µM unless noted
RPMI-8226 leukemia = settings: 10 µM unless noted
OVCAR-8 ovarian = settings: 10 µM unless noted
OVCAR-5 ovarian = settings: 10 µM unless noted
OVCAR-4 ovarian = settings: 10 µM unless noted
SK-OV-3 ovarian = settings: 10 µM unless noted
IGROV1 ovarian = settings: 10 µM unless noted
OVCAR-3 ovarian = settings: 10 µM unless noted
HS 578T breast = settings: 10 µM
NCI/ADR-RES ovarian = settings: 10 µM unless noted
T-47D breast = settings: 10 µM unless noted
BT-549 breast = settings: 10 µM unless noted
MDA-MB-435 melanoma = settings: 10 µM unless noted
SW-620 colon = settings: 10 µM unless noted
MCF7 breast = settings: 10 µM unless noted
HCT-116 colon = settings: 10 µM unless noted
HCC-2998 colon = settings: 10 µM
KM12 colon = settings: 10 µM unless noted

Measured: growth

O=C(Cc1ccccc1)Nc1nnc(NC2CCN(c3nnc(NC(=O)Cc4ccccc4)s3)CC2)s1
inactive: SR leukemia 84.9% | RPMI-8226 leukemia 58.9% | OVCAR-8 ovarian 95.2% | OVCAR-5 ovarian 94.3% | OVCAR-4 ovarian 98.8% | SK-OV-3 ovarian 84% | IGROV1 ovarian 84.8% | OVCAR-3 ovarian 94.4% | HS 578T breast 78.6% | NCI/ADR-RES ovarian 98.4% | T-47D breast 84% | BT-549 breast 82% | MDA-MB-435 melanoma 102% | SW-620 colon 99.8% | MCF7 breast 87.4% | HCT-116 colon 89.2% | HCC-2998 colon 101% | KM12 colon 59.2%

COc1ccc2c(CCC(c3ccccc3)c3ccccc3)c3[n+](cc2c1OC)CCc1cc2c(cc1-3)OCO2
active: SR leukemia -29.9% | RPMI-8226 leukemia -9.79% | OVCAR-8 ovarian 2.77% | SK-OV-3 ovarian -12.8% | OVCAR-3 ovarian -0.03% | T-47D breast 5.67% | BT-549 breast -29.1% | MDA-MB-435 melanoma -72% | MCF7 breast 9.86% | HCT-116 colon 6.81% | HCC-2998 colon -13.7% | KM12 colon -76.7%
inactive: OVCAR-5 ovarian 29% | OVCAR-4 ovarian 13.3% | IGROV1 ovarian 22.9% | HS 578T breast 20.7% | NCI/ADR-RES ovarian 78.9% | SW-620 colon 11.5%

CC(=O)CC1CCCC1c1ccc2ccccc2c1 (stereo not given)
inactive: SR leukemia 104% | RPMI-8226 leukemia 103% | OVCAR-8 ovarian 100% | OVCAR-5 ovarian 97.2% | OVCAR-4 ovarian 112% | SK-OV-3 ovarian 101% | IGROV1 ovarian 101% | OVCAR-3 ovarian 105% | HS 578T breast 100% | NCI/ADR-RES ovarian 102% | T-47D breast 90% | BT-549 breast 109% | MDA-MB-435 melanoma 111% | SW-620 colon 106% | MCF7 breast 95.9% | HCT-116 colon 104% | HCC-2998 colon 86.8% | KM12 colon 106%

CC(C)(C)OC(=O)N1CCC(O)[C@@H](O[Si](c2ccccc2)(c2ccccc2)C(C)(C)C)[C@H]1/C=C/c1ccccc1 (stereo not given in full)
inactive: SR leukemia 32.6% | RPMI-8226 leukemia 25.2% | OVCAR-8 ovarian 59.5% | OVCAR-5 ovarian 71.5% | OVCAR-4 ovarian 21.3% | SK-OV-3 ovarian 56.3% | IGROV1 ovarian 60.6% | OVCAR-3 ovarian 43.6% | HS 578T breast 55.8% | NCI/ADR-RES ovarian 69.3% | T-47D breast 21.4% | BT-549 breast 63% | MDA-MB-435 melanoma 57.4% | SW-620 colon 50.9% | MCF7 breast 36.6% | HCT-116 colon 24.9% | HCC-2998 colon 44.8% | KM12 colon 47%

CC1(/C=N/NC(N)=S)NC(=O)NC1=O (stereo not given)
inactive: SR leukemia 94.8% | RPMI-8226 leukemia 104% | OVCAR-8 ovarian 97.7% | OVCAR-5 ovarian 102% | OVCAR-4 ovarian 109% | SK-OV-3 ovarian 86.9% | IGROV1 ovarian 111% | OVCAR-3 ovarian 109% | HS 578T breast 97% | NCI/ADR-RES ovarian 111% | T-47D breast 79.5% | BT-549 breast 105% | MDA-MB-435 melanoma 107% | SW-620 colon 106% | MCF7 breast 94.8% | HCT-116 colon 98.4% | KM12 colon 104%

CCc1nc2cc(F)c(/C=C/C(=O)NO)cc2c(=O)n1CCc1ccccc1
active: SK-OV-3 ovarian 1.17% | OVCAR-3 ovarian 7.99% | NCI/ADR-RES ovarian 2.43% | T-47D breast 2.26% | SW-620 colon 9.97% | HCT-116 colon 5.01%
inactive: SR leukemia 15.1% | RPMI-8226 leukemia 11% | OVCAR-8 ovarian 11.6% | OVCAR-5 ovarian 23.6% | OVCAR-4 ovarian 15.4% | IGROV1 ovarian 32.2% | HS 578T breast 43.3% | BT-549 breast 28.8% | MDA-MB-435 melanoma 23.8% | MCF7 breast 12.3% | HCC-2998 colon 37.3% | KM12 colon 25.6%

O=C(CNc1nc(-c2ccc(Cl)cc2)cs1)Nc1ccc(-c2nc3ccccc3s2)cc1
inactive: SR leukemia 89.7% | RPMI-8226 leukemia 87.4% | OVCAR-8 ovarian 98% | OVCAR-5 ovarian 90.4% | OVCAR-4 ovarian 70.5% | SK-OV-3 ovarian 95% | IGROV1 ovarian 59.1% | OVCAR-3 ovarian 94% | HS 578T breast 91.3% | NCI/ADR-RES ovarian 94.2% | T-47D breast 56.1% | BT-549 breast 107% | MDA-MB-435 melanoma 104% | SW-620 colon 99.9% | MCF7 breast 29.9% | HCT-116 colon 95.5% | HCC-2998 colon 97.5% | KM12 colon 99%

CCN1CCN(c2nc(C)cc(N(CCNc3ccnc4cc(Cl)ccc34)Cc3ccc4c(c3)OCO4)n2)CC1
inactive: OVCAR-8 ovarian 16.1% | OVCAR-5 ovarian 78.2% | OVCAR-4 ovarian 34.1% | SK-OV-3 ovarian 74.8% | IGROV1 ovarian 42.7% | OVCAR-3 ovarian 20.9% | HS 578T breast 22.1% | NCI/ADR-RES ovarian 36.4% | BT-549 breast 21.5% | MCF7 breast 23.8% | HCT-116 colon 10.3% | KM12 colon 55.9%
active: SR leukemia -35.2% | RPMI-8226 leukemia -30.4% | T-47D breast -51.7% | MDA-MB-435 melanoma -72.5% | SW-620 colon 3.4% | HCC-2998 colon -29.8%

COc1cc(NC2CCC(=O)N2c2ccc(Cl)cc2Cl)cc(OC)c1OC (stereo not given)
inactive: SR leukemia 95.6% | RPMI-8226 leukemia 102% | OVCAR-8 ovarian 103% | OVCAR-5 ovarian 99.5% | OVCAR-4 ovarian 101% | SK-OV-3 ovarian 102% | IGROV1 ovarian 105% | OVCAR-3 ovarian 101% | HS 578T breast 102% | NCI/ADR-RES ovarian 99.5% | T-47D breast 98.3% | BT-549 breast 109% | MDA-MB-435 melanoma 94.9% | SW-620 colon 96.8% | MCF7 breast 96.6% | HCT-116 colon 97.1% | KM12 colon 97.7%
